This is an account of results in PubChem BioAssay (Tox21).

Molecules are shown by their SMILES. Inconclusive results are not listed. A call without a number means that no potency is given here. Active and inactive are the calls of the source. Unless noted, calls come from the whole dose curve; as a rule, active = well fitted curve in the direction sought with a large enough effect in the repeat runs; inconclusive = weak or mixed curves; inactive = no such curve, though single readings can be large; an effect the other way counts as inactive or inconclusive.

Thyrotropin-releasing hormone receptor (Homo sapiens), sequence (P34981 whole entry, looked up): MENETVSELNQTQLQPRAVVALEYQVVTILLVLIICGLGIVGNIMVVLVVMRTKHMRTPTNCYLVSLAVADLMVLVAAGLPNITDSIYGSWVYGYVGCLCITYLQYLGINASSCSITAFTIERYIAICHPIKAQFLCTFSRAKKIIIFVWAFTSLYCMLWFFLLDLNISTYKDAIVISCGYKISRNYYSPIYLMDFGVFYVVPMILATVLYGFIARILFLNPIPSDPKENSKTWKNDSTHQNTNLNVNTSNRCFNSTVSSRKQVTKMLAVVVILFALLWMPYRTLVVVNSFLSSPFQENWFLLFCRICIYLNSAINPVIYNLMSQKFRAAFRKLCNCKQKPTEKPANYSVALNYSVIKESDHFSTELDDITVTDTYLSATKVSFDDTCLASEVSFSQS

In one assay the target is Thyrotropin-releasing hormone receptor (Homo sapiens) (UniProt P34981). Description: qHTS assay to identify small molecule agonists of the thyrotropin-releasing hormone receptor (TRHR) signaling pathway (AID 1346891; calls by dose curve;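 note: HEK293 cells expressing TRHR with calcium dye readout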). The conditions noted are these: TRHR-HEK293 calcium fluorescence, agonist mode; series mostly up to 57.6 µM. In outline:
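Cells: TRHR-Hek293, seeded and incubated 18 h. Dye loading: 2 h at 37 °C. Compound added from DMSO stock by pin tool. Read-out: kinetic calcium fluorescence over 3 min.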
Background: Quantitative high-throughput screening tests each substance at several concentrations.
Regarding `CCOP(=S)(OCC)SCSc1ccc(Cl)cc1`, the result was inactive.
On the same count and under the same terms, under `CCCCN(CCCCO)N=O` stands “inactive”; under `CCC(Cl)[N+](=O)[O-]` (stereo unspecified), “inactive”; under `CCN(CC)C(C)C(=O)c1ccccc1` (stereo unspecified), “inactive”.
Turning to `C[N+](=O)[O-]`, the outcome was inactive.
`CCOc1nc(C(Cl)(Cl)Cl)ns1`: the result was inactive.
The same measure, in the same setting: under `CNC(=O)Oc1cccc(C(C)C)c1` stands “inactive”; under `CN1C[C@@H](NS(=O)(=O)N(C)C)C[C@@H]2c3cccc4c3c(cn4C)C[C@H]21`, “inactive”; under `CCCCOP(=O)(O)OCCCC`, “inactive”.
The same measure, in the same setting: under `Cc1cccc(C#N)c1` stands “inactive”; under `O=[N+]([O-])c1cc(Cl)c(Cl)c(Cl)c1`, “inactive”.
In the case of `O=C1c2ccccc2C(=O)c2ccccc21`, the activation was -0.0612% [at 11.8 µM] (inactive).
With `CNC(=O)Oc1c(C(C)(C)C)cc(C)cc1C(C)(C)C`, the outcome was inactive.
On the same count and under the same terms, under `CNC(=O)Oc1ccc(N(C)C)c(C)c1` stands “inactive”.
On the same count and under the same terms, the value for `c1cc2c(c(N3CCNCC3)c1)OCCO2` was “inactive”; that for `OC(Cn1cncn1)(c1ccc(F)cc1)c1ccccc1F` (stereo unspecified) was “inactive”.
Still for that read-out and setting: under `CC1=NNC(=O)N(/N=C/c2cccnc2)C1` stands “inactive”.
For `OCCSCSCCO`, the outcome was inactive.
Turning to `O=NN1CCN(N=O)CC1`, the result was inactive.
In the case of `N#CCNCC#N`, the outcome was inactive.
On the same count and under the same terms, under `ClCCOCOCCCl` stands “inactive”; under `CN(C)CCc1ccc(O)cc1`, “inactive”.

Test system in a further assay: not listed separately
In words: Human pregnane X receptor (PXR) small molecule agonists, qHTS cell viability counter screen (AID 1346977). Note: nearly all actives have a fitted effect of over 50% in size. The settings on record: PXR-Luc HepG2 viability, CellTiter-Fluor, 24 h; series mostly up to 92.4 µM. In outline: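 Cytotoxicity counter screen run in the same wells as the PXR luciferase assay, using PXR-Luc HepG2 cells in charcoal-stripped serum medium. Viability: CellTiter-Fluor fluorescence after 24hr compound treatment.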
`CCOP(=S)(OCC)SCSc1ccc(Cl)cc1`: the Potency entry was “inactive”.
Consider `CCOC(=O)N(C)C(=O)CSP(=S)(OCC)OCC`, for which the Potency entry is “inactive”.
Take `CCOP(=S)(Oc1cnc(C(C)(C)C)nc1)OC(C)C` (stereo unspecified): the Potency result is “inactive”.
The same measure, in the same setting: under `CCCCN(CCCCO)N=O` stands “inactive”; under `NC1=NC(=O)C(c2ccccc2)O1` (stereo unspecified), “inactive”; under `CCC(Cl)[N+](=O)[O-]` (stereo unspecified), “inactive”.
Same read-out and setting: under `CCCSC(=O)Cl` stands “inactive”.
Same read-out and setting: under `CCN(CC)C(C)C(=O)c1ccccc1` (stereo unspecified) stands “inactive”.
Take `C[N+](=O)[O-]`: the Potency entry was “inactive”.
Take `ClCC(Cl)Cl`: the Potency result is “inactive”.
Same read-out and setting: the value for `CC(=O)C(Cl)Cl` was “inactive”.
For `CC1=C(C(=O)O)N2C(=O)[C@@H](N)[C@H]2SC1`, the activity change, negative = cytotoxicity is 20.6% [at 19 µM] (inactive).
Turning to `CCOc1nc(C(Cl)(Cl)Cl)ns1`, the Potency result is “inactive”.
On the same count and under the same terms, under `CNC(=O)Oc1cccc(C(C)C)c1` stands “inactive”; under `ClC(Cl)C(Cl)Cl`, “inactive”.
Still for that read-out and setting: under `CN1C[C@@H](NS(=O)(=O)N(C)C)C[C@@H]2c3cccc4c3c(cn4C)C[C@H]21` stands “inactive”.
The same measure, in the same setting: under `CC(C=O)Cc1ccc2c(c1)OCO2` (stereo unspecified) stands “inactive”; under `CCCCOP(=O)(O)OCCCC`, “inactive”.
Take `Cc1cccc(C#N)c1`: the Potency entry was “inactive”.
On the same count and under the same terms, the value for `O=[N+]([O-])c1cc(Cl)c(Cl)c(Cl)c1` was “inactive”; that for `Nc1ccccc1Cl` was “inactive”.
With `O=C1c2ccccc2C(=O)c2ccccc21`, the activity change, negative = cytotoxicity is 8.57% [at 19 µM] (inactive).
As for `CNC(=O)Oc1c(C(C)(C)C)cc(C)cc1C(C)(C)C`, the Potency entry is “inactive”.
For the molecule `N#CCBr`, the Potency result is “inactive”.
Take `CCSC(=O)N(CC)C1CCCCC1`: the Potency entry is “inactive”.
Same read-out and setting: under `CNC(=O)Oc1ccc(N(C)C)c(C)c1` stands “inactive”; under `c1cc2c(c(N3CCNCC3)c1)OCCO2`, “inactive”.
`OC(Cn1cncn1)(c1ccc(F)cc1)c1ccccc1F` (stereo unspecified): the Potency entry is “inactive”.
On the same count and under the same terms, under `CC1=NNC(=O)N(/N=C/c2cccnc2)C1` stands “inactive”; under `OCCSCSCCO`, “inactive”.
The same measure, in the same setting: the value for `O=NN1CCN(N=O)CC1` was “inactive”; that for `CNC(=O)O/N=C(\C)SC` was “inactive”.
Still for that read-out and setting: under `O=C(O)c1ccc2[nH]cc(CCCCN3CC=C(c4ccccc4)CC3)c2c1` stands “inactive”; under `CCC1(c2ccccc2)C(=O)NC(=O)NC1=O`, “inactive”; under `N#CCNCC#N`, “inactive”.
Regarding `ClCCOCOCCCl`, the Potency entry is “inactive”.
The same measure, in the same setting: the value for `CN(C)CCc1ccc(O)cc1` was “inactive”.

Test system in a further assay: not listed separately
Description: Caspase-3/7 induction in HepG2 cells by small molecules, qHTS assay (AID 1346978). Note: nearly all actives have a fitted effect of over 15% in size. The conditions noted are these: HepG2 caspase-3/7 activation, Caspase-Glo luminescence, 17 h; series mostly up to 92.4 µM. In short, it runs like this:
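Wild-type HepG2 cells (2,000/well) were settled 5 h at 37 C, 5% CO2, then exposed to compounds in DMSO for 17 h. Caspase-3/7 activity was read by luminescence 30 min after adding Caspase-Glo 3/7 reagent at room temperature.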
Turning to `CCOP(=S)(OCC)SCSc1ccc(Cl)cc1`, the Potency result was “inactive”.
The same measure, in the same setting: the value for `CCOC(=O)N(C)C(=O)CSP(=S)(OCC)OCC` was “inactive”.
As for `CCOP(=S)(Oc1cnc(C(C)(C)C)nc1)OC(C)C` (stereo unspecified), the Potency entry was “inactive”.
The same measure, in the same setting: the value for `CCCCN(CCCCO)N=O` was “inactive”.
`NC1=NC(=O)C(c2ccccc2)O1` (stereo unspecified): the Potency result was “inactive”.
The same measure, in the same setting: under `CCC(Cl)[N+](=O)[O-]` (stereo unspecified) stands “inactive”; under `CCCSC(=O)Cl`, “inactive”; under `CCN(CC)C(C)C(=O)c1ccccc1` (stereo unspecified), “inactive”.
Take `C[N+](=O)[O-]`: the Potency result is “inactive”.
The same measure, in the same setting: under `ClCC(Cl)Cl` stands “inactive”.
Same read-out and setting: the value for `CC(=O)C(Cl)Cl` was “inactive”.
For `CC1=C(C(=O)O)N2C(=O)[C@@H](N)[C@H]2SC1`, the caspase activation was -0.113% [at 19 µM] (inactive).
With `CCOc1nc(C(Cl)(Cl)Cl)ns1`, the Potency result was “inactive”.
The same measure, in the same setting: under `CNC(=O)Oc1cccc(C(C)C)c1` stands “inactive”; under `ClC(Cl)C(Cl)Cl`, “inactive”.
As to `CN1C[C@@H](NS(=O)(=O)N(C)C)C[C@@H]2c3cccc4c3c(cn4C)C[C@H]21`, the Potency entry is “inactive”.
The same measure, in the same setting: the value for `CC(C=O)Cc1ccc2c(c1)OCO2` (stereo unspecified) was “inactive”; that for `CCCCOP(=O)(O)OCCCC` was “inactive”; that for `Cc1cccc(C#N)c1` was “inactive”.
The same measure, in the same setting: the value for `O=[N+]([O-])c1cc(Cl)c(Cl)c(Cl)c1` was “inactive”; that for `Nc1ccccc1Cl` was “inactive”.
Consider `O=C1c2ccccc2C(=O)c2ccccc21`, for which the caspase activation was -0.684% [at 19 µM] (inactive).
For `CNC(=O)Oc1c(C(C)(C)C)cc(C)cc1C(C)(C)C`, the Potency result was “inactive”.
The same measure, in the same setting: under `N#CCBr` stands “inactive”; under `CCSC(=O)N(CC)C1CCCCC1`, “inactive”.
Same read-out and setting: under `CNC(=O)Oc1ccc(N(C)C)c(C)c1` stands “inactive”; under `c1cc2c(c(N3CCNCC3)c1)OCCO2`, “inactive”.
The same measure, in the same setting: under `OC(Cn1cncn1)(c1ccc(F)cc1)c1ccccc1F` (stereo unspecified) stands “inactive”.
For `CC1=NNC(=O)N(/N=C/c2cccnc2)C1`, the Potency result was “inactive”.
Still for that read-out and setting: the value for `OCCSCSCCO` was “inactive”; that for `O=NN1CCN(N=O)CC1` was “inactive”.
Still for that read-out and setting: the value for `CNC(=O)O/N=C(\C)SC` was “inactive”.
Still for that read-out and setting: under `O=C(O)c1ccc2[nH]cc(CCCCN3CC=C(c4ccccc4)CC3)c2c1` stands “inactive”; under `CCC1(c2ccccc2)C(=O)NC(=O)NC1=O`, “inactive”.
With `N#CCNCC#N`, the Potency entry is “inactive”.
On the same count and under the same terms, the value for `ClCCOCOCCCl` was “inactive”; that for `CN(C)CCc1ccc(O)cc1` was “inactive”.
